This passage reports growth results from PubChem BioAssay (NCI).

Each structure is given as a SMILES string. This is part of a sample that, as a whole, favours compounds with a hit. Of some 83,000 tested, about 20% had one in any assay.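 Assay: single dose, 48 h. Readout: percent growth (0 = no net growth; negative = cell death). Active: <10.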 Unmarked numbers belong to inactive results. The source made the active and inactive calls.

In one assay the test system is SK-MEL-5 melanoma. Briefly: NCI-60 one-dose screen, 48 h (100 = growth as untreated, 0 = no growth, -100 = all killed). To be noted: 10 µM unless noted.
For the molecule `COc1ccc(NC(=O)c2sc3nc(C)c(C(O)c4ccc(OC)cc4)cc3c2N)cc1` (stereo unspecified), the growth is 9.53% (active).
Turning to `N#Cc1c(NC(=O)c2cccc(Br)c2)sc2c1CCCC2`, the growth was 89.8%.
Take `Clc1ccc(C2CC(c3cccc(Nc4ccncc4)c3)=NN2c2ccccc2)cc1` (stereo unspecified): the growth is 68.6%.
Consider `O=C(OCc1nc2nc(Cl)nc(N3CCOCC3)c2[nH]1)n1ccnc1`, for which the growth was 20.1%.
`CC(=O)O[C@]1(C(C)=O)CC[C@H]2[C@@H]3C=C(Cl)C4=CC(=O)CC[C@]4(C)[C@H]3CC[C@@]21C`: the growth is 109%.
Consider `CC(=O)c1c[nH]c2ccc(-c3ccnc(Nc4ccc(NC(=O)C5CCCC5)c(CN5CCOCC5)c4)n3)cc12`, for which the growth was -74.6% (active).
With `O=C(N/N=C/c1cccnc1)c1ccccc1Nc1cccc(C(F)(F)F)c1`, the growth is 74.3%.
With `CN1CCN(CCCOc2ccc3ncnc(Nc4ccc(Oc5cccc(C(F)(F)F)c5)c(Cl)c4)c3c2)CC1`, the growth was -96.8% (active).
For `CN(C)Cc1c(-c2ccccc2)[nH]c2ccccc12`, the growth is 101%.
Take `O=C(OC(OC(=O)c1cc(Cl)cc(Cl)c1)c1cccc2ccccc12)c1ccccc1` (stereo unspecified): the growth is 102%.
As for `CCC(C)C(N)C(=O)NNc1n[nH]c(=S)n1N` (stereo unspecified), the growth is 100%.
As to `CC[C@H](C)[C@@H]1NC(=O)[C@H](Cc2ccc(O)cc2)N(C)C(=O)[C@H](Cc2ccccc2)NC(=O)CN(C)C(=O)[C@@H]2CCCN2C(=O)[C@@H](Cc2ccccc2)N(C)C(=O)[C@H](CC(C)C)NC1=O`, the growth was -67.2% (active).
Take `C#CC(=O)Nc1cccc(Nc2nc3c(c(NCc4ccccc4)n2)CCCC3)c1`: the growth is -89.2% (active).
As to `CCCCCOc1ccc(/C=N/Nc2cc(C)nc3ccc(Br)cc23)cc1`, the growth was 89.1%.
Regarding `COc1ccc(OC)c(/C=C/[C@H]2O[C@@H](C)[C@H](O)[C@@H]2O)c1`, the growth was 103%.
Same read-out and setting: then `COc1ccc(C(=O)c2cc(C)c(OC)c(C)c2)c(OC)c1O`, with -34.5% (active); and `C=C1C(=O)O[C@H]2[C@H]1CC/C(CNC(=O)/C=C/c1ccc(Br)cc1)=C\CC[C@@]1(C)O[C@@H]21`, with 28.7%; and `O=C(c1ccccc1)N1N=C(c2ccc(-n3ccc(C(F)(F)F)n3)cc2)CC1c1ccc[nH]1` (stereo unspecified), with 101%.
Same read-out and setting: to `CS(=O)(=O)Nc1cc(-c2ccc3ncnc(Nc4ccc5[nH]ncc5c4)c3c2)cnc1Cl` belongs 81%; to `Nc1ncc(C#Cc2cncc(NC(=O)c3cccc(C(F)(F)F)c3)c2)c2cccnc12`, 34%.
For `CCOC(=O)Oc1c(OC)cc(C(=O)O[C@@H]2C[C@@H]3CN4CCc5c([nH]c6cc(OC)ccc56)[C@H]4C[C@@H]3[C@H](C(=O)OC)[C@H]2OC)cc1OC`, the growth is 86.1%.
Same read-out and setting: to `O=C1Nc2ccccc2/C1=C\c1cccc(/C=C2/C(=O)Nc3ccccc32)n1` belongs -99.1% (active).
`NC(=O)CN1CCN(c2ccccc2Cl)CC1`: the growth is 110%.
Take `CSc1nnc2c(=O)n(C)c(=O)n(C)c2n1`: the growth is 106%.
Take `NC(=O)c1cccc(-c2ccccc2N2CCCCC2)c1`: the growth is 100%.
On the same count and under the same terms, then `COc1cnccc1-c1nc2ccc3[nH]ncc3c2c2c1CCCC2`, with 54.1%.
On to `c1ccc(-c2nnc(Nc3ccc4c(c3)OCCO4)o2)c(NCc2ccncc2)c1`, for which the growth is -50% (active).
For `CNC(=O)Nc1ccc(-c2nc(N3CCOCC3)nc3c2cnn3C2CCOCC2)cc1`, the growth is -47.7% (active).
Take `O=C(N/N=C/c1ccc(O)c(O)c1)c1sc2ccccc2c1Cl`: the growth is 81.8%.
As for `COc1cc(C2CC(c3cccc(Nc4ccncc4)c3)=NN2c2ccccc2)cc(OC)c1OC` (stereo unspecified), the growth was -52.5% (active).
With `Nc1ccccc1NC(=O)c1ccc(CN2CCC/C(=C\c3cccc(Cl)c3)C2=O)cc1`, the growth is -41.9% (active).
Consider `C[C@H]1[C@H](C)CC[C@]2(CO)CC[C@]3(C)C(=CC[C@@H]4[C@@]5(C)CCCNC(C)(C)[C@@H]5CC[C@]43C)[C@H]12`, for which the growth was 22.5%.
The same measure, in the same setting: then `O=c1[nH]nc(-c2ccc(Br)cc2)cc1Cc1ccc(O)cc1`, with 87.1%.
`CC1(C)CC[C@]2(C(=O)NCC#CCN3CCOCC3)CC[C@]3(C)C(=CC[C@@H]4[C@@]5(C)Cc6c([nH]c7ccccc67)C(C)(C)[C@@H]5CC[C@]43C)[C@@H]2C1`: the growth is 88.8%.
Turning to `COc1ccc(C(=O)/C=C/c2cn(Cc3ccc(Cl)cc3)c3ccccc23)cc1`, the growth is 89.1%.
Consider `COC(=O)CCCCCCCCC1(C)C=CC(C(C)O)=CC1` (stereo unspecified), for which the growth is 99%.
Turning to `COc1ccc(-c2nn(Cc3ccccc3)c3c2-c2oncc2CC3)cc1OC`, the growth was 102%.
On to `COc1ccc(CNC(=O)COc2ccc(/C=N/Nc3nc4ccccc4s3)cc2)cc1`, for which the growth was 23.6%.

For a further assay, the system named is UACC-62 melanoma. The description is as above. Conditions: 10 µM unless noted.
For `COc1ccc(NC(=O)c2sc3nc(C)c(C(O)c4ccc(OC)cc4)cc3c2N)cc1` (stereo unspecified), the growth was 31.6%.
Turning to `N#Cc1c(NC(=O)c2cccc(Br)c2)sc2c1CCCC2`, the growth is 71.7%.
On the same count and under the same terms, to `Clc1ccc(C2CC(c3cccc(Nc4ccncc4)c3)=NN2c2ccccc2)cc1` (stereo unspecified) belongs 93.9%; to `O=C(OCc1nc2nc(Cl)nc(N3CCOCC3)c2[nH]1)n1ccnc1`, -80.4% (active).
`CC(=O)O[C@]1(C(C)=O)CC[C@H]2[C@@H]3C=C(Cl)C4=CC(=O)CC[C@]4(C)[C@H]3CC[C@@]21C`: the growth is 90.6%.
Same read-out and setting: to `CC(=O)c1c[nH]c2ccc(-c3ccnc(Nc4ccc(NC(=O)C5CCCC5)c(CN5CCOCC5)c4)n3)cc12` belongs -90.1% (active).
As to `O=C(N/N=C/c1cccnc1)c1ccccc1Nc1cccc(C(F)(F)F)c1`, the growth was 102%.
On the same count and under the same terms, then `CN1CCN(CCCOc2ccc3ncnc(Nc4ccc(Oc5cccc(C(F)(F)F)c5)c(Cl)c4)c3c2)CC1`, with -75.7% (active).
Turning to `CN(C)Cc1c(-c2ccccc2)[nH]c2ccccc12`, the growth was 102%.
Turning to `O=C(OC(OC(=O)c1cc(Cl)cc(Cl)c1)c1cccc2ccccc12)c1ccccc1` (stereo unspecified), the growth was 86.4%.
Still for that read-out and setting: to `CCC(C)C(N)C(=O)NNc1n[nH]c(=S)n1N` (stereo unspecified) belongs 101%; to `CC[C@H](C)[C@@H]1NC(=O)[C@H](Cc2ccc(O)cc2)N(C)C(=O)[C@H](Cc2ccccc2)NC(=O)CN(C)C(=O)[C@@H]2CCCN2C(=O)[C@@H](Cc2ccccc2)N(C)C(=O)[C@H](CC(C)C)NC1=O`, -28.8% (active); to `C#CC(=O)Nc1cccc(Nc2nc3c(c(NCc4ccccc4)n2)CCCC3)c1`, -77.9% (active).
Turning to `CCCCCOc1ccc(/C=N/Nc2cc(C)nc3ccc(Br)cc23)cc1`, the growth is 93.2%.
Take `COc1ccc(OC)c(/C=C/[C@H]2O[C@@H](C)[C@H](O)[C@@H]2O)c1`: the growth was 100%.
Regarding `COc1ccc(C(=O)c2cc(C)c(OC)c(C)c2)c(OC)c1O`, the growth is 30.3%.
Take `C=C1C(=O)O[C@H]2[C@H]1CC/C(CNC(=O)/C=C/c1ccc(Br)cc1)=C\CC[C@@]1(C)O[C@@H]21`: the growth was -93.5% (active).
Same read-out and setting: then `O=C(c1ccccc1)N1N=C(c2ccc(-n3ccc(C(F)(F)F)n3)cc2)CC1c1ccc[nH]1` (stereo unspecified), with 89.6%; and `CS(=O)(=O)Nc1cc(-c2ccc3ncnc(Nc4ccc5[nH]ncc5c4)c3c2)cnc1Cl`, with 58.9%.
The same measure, in the same setting: then `Nc1ncc(C#Cc2cncc(NC(=O)c3cccc(C(F)(F)F)c3)c2)c2cccnc12`, with 55.7%.
Turning to `CCOC(=O)Oc1c(OC)cc(C(=O)O[C@@H]2C[C@@H]3CN4CCc5c([nH]c6cc(OC)ccc56)[C@H]4C[C@@H]3[C@H](C(=O)OC)[C@H]2OC)cc1OC`, the growth was 87.8%.
The same measure, in the same setting: to `O=C1Nc2ccccc2/C1=C\c1cccc(/C=C2/C(=O)Nc3ccccc32)n1` belongs -67.3% (active).
Same read-out and setting: to `NC(=O)CN1CCN(c2ccccc2Cl)CC1` belongs 113%.
Same read-out and setting: to `CSc1nnc2c(=O)n(C)c(=O)n(C)c2n1` belongs 95.8%.
Turning to `NC(=O)c1cccc(-c2ccccc2N2CCCCC2)c1`, the growth is 85%.
Take `COc1cnccc1-c1nc2ccc3[nH]ncc3c2c2c1CCCC2`: the growth is 38.1%.
On to `c1ccc(-c2nnc(Nc3ccc4c(c3)OCCO4)o2)c(NCc2ccncc2)c1`, for which the growth was 20.7%.
For the molecule `CNC(=O)Nc1ccc(-c2nc(N3CCOCC3)nc3c2cnn3C2CCOCC2)cc1`, the growth is -39.6% (active).
As to `O=C(N/N=C/c1ccc(O)c(O)c1)c1sc2ccccc2c1Cl`, the growth is 73.8%.
For the molecule `COc1cc(C2CC(c3cccc(Nc4ccncc4)c3)=NN2c2ccccc2)cc(OC)c1OC` (stereo unspecified), the growth was 96.2%.
As to `Nc1ccccc1NC(=O)c1ccc(CN2CCC/C(=C\c3cccc(Cl)c3)C2=O)cc1`, the growth is 27.1%.
Regarding `C[C@H]1[C@H](C)CC[C@]2(CO)CC[C@]3(C)C(=CC[C@@H]4[C@@]5(C)CCCNC(C)(C)[C@@H]5CC[C@]43C)[C@H]12`, the growth is -72.3% (active).
For `O=c1[nH]nc(-c2ccc(Br)cc2)cc1Cc1ccc(O)cc1`, the growth is 85.6%.
Take `CC1(C)CC[C@]2(C(=O)NCC#CCN3CCOCC3)CC[C@]3(C)C(=CC[C@@H]4[C@@]5(C)Cc6c([nH]c7ccccc67)C(C)(C)[C@@H]5CC[C@]43C)[C@@H]2C1`: the growth is 49.3%.
`COc1ccc(C(=O)/C=C/c2cn(Cc3ccc(Cl)cc3)c3ccccc23)cc1`: the growth was 31.3%.
For `COC(=O)CCCCCCCCC1(C)C=CC(C(C)O)=CC1` (stereo unspecified), the growth is 107%.
As for `COc1ccc(-c2nn(Cc3ccccc3)c3c2-c2oncc2CC3)cc1OC`, the growth was 86.8%.
Same read-out and setting: then `COc1ccc(CNC(=O)COc2ccc(/C=N/Nc3nc4ccccc4s3)cc2)cc1`, with 34%.
